Only some compounds are listed: those with a hit (about 2.5% of all), similar ones and a draw of the others.
Vaccinia Venus = qHTS for Stage-Specific Inhibitors of Vaccinia Orthopoxvirus: Venus Reporter Primary qHTS; 330,000 compounds, 0.46% hits; Potency, µM (top dose mostly 36.5 µM), most hits filed as inhibitors; Vaccinia virus Venus reporter expression, fluorescence; calls by dose curve; tested in A549 cells; further: nearly all actives have a fitted effect of over 30% in size
Marburg entry inh = qHTS for inhibitors of binding or entry into cells for Marburg Virus | Potency, µM (series often up to 37.8 µM), actives largely listed as inhibitors | Marburg virus pseudotyped entry inhibition, cell reporter | 300,000 compounds, 1.8% hits; calls by dose curve; tested in HEK293 cells
Vaccinia mCherry = qHTS for Stage-Specific Inhibitors of Vaccinia Orthopoxvirus: mCherry Reporter Primary qHTS; Vaccinia virus mCherry reporter infection, fluorescence; 310,000 compounds, 0.63% hits; AID 720579, 2013; Potency, µM (top dose mostly 36.5 µM), most hits filed as inhibitors; calls by dose curve; tested in A549 cells; further: nearly all actives have a fitted effect of over 35% in size
Lassa entry inh = qHTS for Inhibitors of binding or entry into cells for Lassa Virus; Lassa virus pseudotype entry inhibition, cell reporter; Potency, µM (titrated, usually from 37.9 µM), hits mostly inhibitors; 300,000 compounds, 1.2% hits; AID 540256, 2011; calls by dose curve; tested in HEK293 cells; further: nearly all actives have a fitted effect of over 50% in size
Numbers stand for hits; - = inactive; ? = inconclusive; . = no result given; [ ] = dose if it differs, or a comment.

SMILES	Vaccinia Venus	Marburg entry inh	Vaccinia mCherry	Lassa entry inh
O=C1[C@@H]2[C@H](ON(c3ccccc3)[C@H]2c2ccncc2)C(=O)N1c1ccccc1	.	-	.	.
Cc1c(C(=O)NCCc2ccncc2)cnn1-c1nccc(-c2ccccc2C(F)(F)F)n1	-	.	-	.
CCN(Cc1ccccc1)S(=O)(=O)c1ccc(C(=O)N(CCCN(C)C)c2nc3cc(C)cc(C)c3s2)cc1	?	10µM	?	?
O=C(CNC(=O)C1CCCCC1)OCC(=O)c1ccccc1	-	.	-	.
COc1ccc(CCNC(=O)c2c(C)nn(CC(C)C)c2Cl)cc1	-	-	?	2.2µM
COc1ccccc1-c1nnc(SCC(=O)Nc2nc(-c3ccccc3)cs2)n1C	.	23µM	.	23µM
COc1ccc(N2CCN(C(=O)c3cn(C4CCCC4)c(=O)c4c3c3ccccc3n4C)CC2)cc1	-	8.91µM	-	?
COc1ccccc1CNCc1cc(OC)c(OC)cc1OC	.	-	.	-
Cc1ccc(C)c(OCC(O)CN2CCC(CN3C(=O)c4cccc5cccc(c45)C3=O)CC2)c1 (stereo not drawn)	-	?	-	?
CN(C)Cc1nc2ccccc2c(=O)n1Cc1nc(-c2cccc([N+](=O)[O-])c2)cs1	-	-	-	?
CC(=O)OC[C@H]1O[C@H](C/C=N/OC[C@@H](C)[C@H](OCc2ccccc2)C(C)C)C=C[C@@H]1OC(C)=O	.	-	.	.
CC(C)Cc1nc2cc(NS(=O)(=O)N(C)C)cc(C(=O)N3CC4(C)CC3CC(C)(C)C4)c2n1C (stereo not drawn)	-	.	-	.
COc1ccc(C(=O)N2CCCC(c3nc(SCc4ccccn4)ncc3C)C2)cc1F (stereo not drawn)	?	.	-	.
CCOc1ccc(C(=O)Nc2cccc(-c3nc4cccnc4o3)c2)cc1Cl	.	-	.	25.9µM
O=C1C=C(NCCN2CCOCC2)C(=O)c2cnccc21	.	2.91µM	.	?
O=C1CCc2cc(S(=O)(=O)NCCCC(=O)N3CCN(Cc4ccc5c(c4)OCO5)CC3)ccc2N1	.	-	.	-
CC1(C)Cc2c(sc3nc(N/N=C/c4ccccc4)[nH]c(=O)c23)CO1	.	?	.	-
O=c1c2sc(-c3ccccc3)cc2nc2n1CCC2	-	4.5µM	-	?
COCCn1c(=S)[nH]c2cc(C(=O)N3CCN(Cc4ccc5c(c4)OCO5)CC3)ccc2c1=O	.	6.5µM	.	?
Cc1cccc(NC(=S)/N=C(\N)Nc2nc(C)c3cc(C)ccc3n2)c1	-	?	?	-
S=C(Nc1ccc(Cl)cc1)NC1CC2CCC(C1)N2Cc1ccccc1 (stereo not drawn)	-	?	-	-
CC(=O)NC(Cc1ccc(O)cc1)C(=O)NCC(N)C(=O)c1ccccc1 (stereo not drawn)	-	.	-	.
COc1ccc(NS(=O)(=O)c2ccc(N3CCOCC3)c(NC(=O)c3cccc(F)c3)c2)cc1	-	?	?	?
CN(C(=O)c1ccc(NC(=O)Cc2ccc(NC(=O)C3CCCN(C(=O)CCc4ccccc4)C3)cc2)cc1)C1CCCC1 (stereo not drawn)	?	.	10µM	.
Fc1ccc(Nc2nc(Nc3ccc(F)cc3)nc(N3CCOCC3)n2)cc1	-	?	-	-
SMILES	Vaccinia Venus	Marburg entry inh	Vaccinia mCherry	Lassa entry inh
Cn1cnc([N+](=O)[O-])c1Sc1nc(N)nc2c1ncn2C1OC(CO)C(O)C1O (stereo not drawn)	?	?	?	2.8µM
N#Cc1ccsc1NC(=O)CCN1CCN(C(c2ccccc2)c2ccccc2)CC1	-	10µM	-	?
COc1ccc(NC(=O)CC(c2ccc(F)cc2)c2ccc(OC(C)C)cc2)cc1 (stereo not drawn)	-	-	-	?
CCn1c2ccccc2c2cc(CN3CCN(Cc4ccc(OC)c(OC)c4)CC3)ccc21	?	.	-	?
Cc1cc(C)c2sc(N(CCCN(C)C)C(=O)c3ccc(S(=O)(=O)N(C)Cc4ccccc4)cc3)nc2c1	?	?	-	?
Nc1nc(Nc2ccc(Cl)cc2)nc(NCc2ccco2)c1[N+](=O)[O-]	-[7.34 µM]	?	-[7.34 µM]	-
COCCCN(C(=O)c1cc2c(s1)CCCCC2)c1c(N)n(Cc2ccccc2)c(=O)[nH]c1=O	-	-	-	10µM
CN1CCN(C(=O)CCN2C(=O)/C(=C/c3cccc(Br)c3)SC2=S)CC1	-	?	?	-
C[C@@H]1O[C@@H](O[C@H]2C[C@@H](O)[C@]3(CO)[C@@H]4C(CC[C@]3(O)C2)[C@@]2(O)CC[C@H]([C@@H]3COC(=O)C3)[C@@]2(C)C[C@H]4O)[C@H](O)[C@H](O)[C@H]1O (stereo partly drawn)	.	0.82µM	.	2.31µM
Cc1cc(-c2ccc([N+](=O)[O-])cc2)nc2ccccc12	-	-	-	-
NCCNS(=O)(=O)c1cccc2c(Cl)cccc12	.	11µM	.	-
CN1CCN(CCCCC(=O)c2ccccc2)CC1	-	-	.	-
O=C(O)C[C@H](C(=O)OCCOc1ccccc1)N1CCOCC1	.	-	.	.
COc1cc(/C=C/[N+](=O)[O-])ccc1OCc1cccc(C(=O)O)c1	-	?	-	0.631µM
Cc1cccc(NC(=S)/N=C(\N)Nc2nc(C)c3ccc(C)cc3n2)c1	?	11µM	?	?
COc1ccccc1CN1CCC2(CC1)c1ccccc1[C@@H](NC(=O)c1ccco1)[C@@H]2OC	-	.	-	.
COc1cc(-c2nnc(COc3ccc4cc(Br)ccc4c3)o2)cc(OC)c1OC	.	?	.	-
CCN1C(=NCc2ccco2)N[C@@H](CCc2ccccc2)[C@H](C(=O)OC)[C@H]1C	.	-	.	?
O=C(Cc1cccs1)N/N=C/C=C/c1ccccc1[N+](=O)[O-]	?	-	-	?
Nn1cnnc1N/N=C/c1ccc(Cl)cc1Cl	?	?	8.9µM	?
CN1CCN(Cc2nc3ccccc3c(=O)n2Cc2nc(-c3ccc([N+](=O)[O-])cc3)cs2)CC1	10µM	?	10µM	?
CSc1cc(-c2ccncc2)nc(-c2ccc(Cl)cc2)c1	-	4.5µM	?	-
O=C(NN=Cc1ccc(N(CCCl)CCCl)cc1)c1cc(=O)[nH]c(=O)[nH]1	-	?	-	?
CCOC(=O)N/N=C1\C[C@@H](O)[C@@H](O)[C@@H]2[C@@H]3C(=O)N(CC)C(=O)[C@@H]3CC[C@H]12	.	-	.	.
Cc1ccc(-c2nc(=S)c3c(n2Cc2ccco2)CCCC3)cc1	-	-	.	-
SMILES	Vaccinia Venus	Marburg entry inh	Vaccinia mCherry	Lassa entry inh
CC(C)CC(COCc1ccc(F)cc1)N1CCN(C(=O)c2cccc(C(F)(F)F)c2)CCC1=O (stereo not drawn)	-	?	-	21µM
COc1ccc(/C(C)=N/Nc2nc(C)cc(-c3ccccc3)n2)cc1	-	2.51µM	?	?
Cc1ccccc1Nc1nc(N2CCOCC2)nc(N2CCOCC2)n1	-	6.3µM	-	-
CC(=O)O[C@H]1C[C@H](O[C@H]2[C@@H](O)C[C@H](O[C@H]3[C@@H](O)C[C@H](O[C@H]4CC[C@@]5(C)[C@H](CC[C@@H]6[C@@H]5C[C@@H](O)[C@]5(C)[C@@H](C7=CC(=O)OC7)CC[C@]65O)C4)O[C@@H]3C)O[C@@H]2C)O[C@H](C)[C@H]1O[C@@H]1O[C@H](CO)[C@@H](O)[C@H](O)[C@H]1O	2.51µM	.	?	.
CCN(c1nc(N)c(C(=O)N=C(N)N)nc1Cl)C(C)C	-	14µM	-	?
CCOC(=O)c1ccc(Nc2cc(C)nc(N3CCOCC3)n2)cc1	13µM	?	10µM	-
Cc1ccsc1C1Cc2c(C(=O)NCc3cccnc3)c(=O)cc(C)n2-c2ccccc2S1 (stereo not drawn)	-	.	-	.
CCOC(=O)c1sc(NC(=O)c2cc(-c3ccccc3C)nc3ccccc23)c(C#N)c1C	?	?	?	11µM
CC1=C(C(=O)OCC2CCCO2)C(c2ccccc2)NC(=O)N1 (stereo not drawn)	-	?	-	?
CS(=O)(=O)n1nc(-c2ccc(Cl)cc2)nc1N	-	-	-	-
COC(=O)N/N=C/c1cn(Cc2ccc(Cl)cc2Cl)c2ccccc12	-	13µM	-	?
Cc1nnc(SCC(=O)NC2CCCCC2)n1-c1ccccc1	-	.	-	.
CCC1CN(CCNC(=O)c2scc3c2OCCO3)Cc2cc(OC)ccc2O1 (stereo not drawn)	-	.	-	.
